# The campaign covered roughly 52,000 compounds. About 1,700 (3.3%) were called active. Cut-off read from the data, not from the text of the source: active = survival mostly below about 52% (no sharp cut-off); inactive = mostly above about 56%. Shown is part of a subset that was picked to be rich in actives.
# Test system: Wild type
# Assay: S. aureus survival, RN4220 and DeltatarO strains – OD600, teichoic acid synthesis inhibitors, primary screen (AID 463173)
# Details: S. aureus RN4220 wild type/DeltatarO growth, OD600, 18 h, active compounds read low, screened at 18.75 µg/mL (by protocol)
row,SMILES,survival
1,Cc1cccc(NC(=O)C2CCN(S(=O)(=O)c3ccc4c(c3)CCCN4C(=O)C3CCC3)CC2)c1,74% (inactive)
2,CCOc1ccc(Cn2c(CNS(=O)(=O)c3ccc([N+](=O)[O-])cc3)nc3cccnc32)cc1,87% (inactive)
3,CCCCCc1ccc(-c2ccc(Br)cc2)nc1,-3% (active)
4,CCOc1cc(-c2nc(-c3ccc(-c4ccc(C)cc4)nc3OC)no2)cc(OCC)c1OCC,56% (inactive)
5,Cc1ccc(CCNC(=O)CCSCc2ccc(Cl)cc2)cc1,72% (inactive)
6,CCOc1ccc(C(=O)CSc2nc3cc(C(=O)NC4CCCC4)ccc3c(=O)n2CC2CCCO2)cc1 (configuration not stated),0% (active)
7,COc1cccc(C(=O)c2sc(Nc3ccc(C)cc3C)c(S(=O)(=O)c3ccccc3)c2N)c1,94% (inactive)
8,Nc1nc(Nc2ccccc2F)sc1C(=O)c1ccc(Cl)cc1,-7% (active)
9,COC(=O)c1cc(-c2ccc(C)cc2)c2c(=O)n(C)c(=O)n(C)c2n1,105% (inactive)
10,CCOc1ccc(CCNC(=O)c2ccc3nc(N4CCC(C)CC4)sc3c2)cc1OCC,73% (inactive)
11,C1CCC2(C1)OCC1(CO2)COC2(CCCC2)OC1,111% (inactive)
12,Cc1ccc2nc(-c3ccncc3)c(Nc3ccccc3C)n2c1,101% (inactive)
13,Cc1ccc(C2CCN(C(=O)Nc3ccc(Cl)c(Cl)c3)C2)cc1 (configuration not stated),-3% (active)
14,CCOC(=O)c1cc(-c2ccccc2)n(CCC(=O)NCCc2cccc(C)c2)c1C,49% (inactive)
15,CC(=O)c1cccc(NC(=O)CSc2nc3ccccc3nc2Cc2ccc(F)cc2)c1,73% (inactive)
16,Cc1cccc(OCC(=O)Nc2ccc(Cl)c(-c3nc4ncccc4o3)c2)c1C,38% (inactive)
17,O=[N+]([O-])c1cc(-c2nc(-c3ccccc3)no2)ccc1NCC1CCCO1 (configuration not stated),86% (inactive)
18,CCCN1C(=O)C(O)(CC(=O)c2ccc(C(C)C)cc2)c2ccccc21 (configuration not stated),129% (inactive)
19,Cc1nc2c(C(=O)NCCc3ccc(Cl)cc3)c[nH]n2c(=O)c1Cc1ccc(Cl)cc1,-14% (active)

row,SMILES,survival
1,CC(=O)NCCNc1nc2c(S(=O)(=O)c3ccc(C)c(C)c3)nnn2c2ccc(Cl)cc12,80% (inactive)
2,O=C(Cn1cc(S(=O)(=O)Cc2ccccc2Cl)c2ccccc21)NCCc1ccccc1,65% (inactive)
3,CCOCCCn1c(SCC(=O)NCCCOC)nc2c(sc3ccccc32)c1=O,134% (inactive)
4,O=C(CCc1ccccc1)Nc1ccccc1,105% (inactive)
5,CCCCOc1cccc(C2c3c(-c4cc(C)ccc4O)n[nH]c3C(=O)N2CCOC)c1 (configuration not stated),25% (inactive)
6,COc1ccc(N2CCN(CC(=O)c3ccc(OC)c(OC)c3)CC2)cc1,106% (inactive)
7,Cc1ccc(NC(=O)C(Cc2ccccc2)n2cccc2)cc1 (configuration not stated),96% (inactive)
8,CCn1c(C(=O)NCc2ccc(F)cc2)cc2oc3ccccc3c21,115% (inactive)
9,CN1CCc2c(sc3nc(=S)[nH]c(N)c23)C1,109% (inactive)
10,COc1cc(SC)ccc1C(=O)N1CCn2c3c(c4cc(C)ccc42)CCCC31 (configuration not stated),85% (inactive)
11,Cc1cccc(C)c1OCc1cc(=O)n2c3c(sc2n1)CCCC3,-1% (active)
12,CC1CCN(S(=O)(=O)c2ccc3c(ccc(=O)n3CC(=O)NCc3ccc(Cl)cc3)c2)CC1,59% (inactive)
13,CCCN1C(=O)C(O)(CC(=O)c2ccc(OC)c(OC)c2)c2ccccc21 (configuration not stated),130% (inactive)
14,CCOc1ccccc1CNC(=O)CCc1c(C)nn(-c2ccc(N3CCCC3)nn2)c1C,71% (inactive)
15,CN(C(=O)c1cc2c(Cl)nc3ccccc3c2s1)c1cccc(C(F)(F)F)c1,80% (inactive)
16,O=C(Nc1nc2c(s1)CCCCCC2)Nc1ccc(F)cc1F,-2% (active)
17,Cc1cccc(NC(=O)c2cc(-c3ccc4c(c3)OCCO4)on2)c1,78% (inactive)
18,CCC(=O)N1c2ccc(S(=O)(=O)CCC(=O)NCc3ccccc3OC)cc2CC1C (configuration not stated),87% (inactive)
19,Cn1c(=O)n(C)c2cc(N3CCOCC3)c(NC(=O)c3ccc(C(C)(C)C)cc3)cc21,75% (inactive)

row,SMILES,survival
1,COc1ccccc1OCCCCn1c(C2CC(=O)N(c3ccccc3Cl)C2)nc2ccccc21 (configuration not stated),85% (inactive)
2,CCc1ccc(-n2c(Cc3ccccc3)nnc2SCc2nc(-c3cccs3)no2)cc1,99% (inactive)
3,COc1ccc(-c2nnc(SCC(=O)Nc3cccc(C(F)(F)F)c3)nc2-c2ccc(OC)cc2)cc1,79% (inactive)
4,Cc1cccc(C)c1NC(=O)CSc1nc2ncccc2o1,63% (inactive)
5,Cc1cccn2c(=O)cc(COc3ccc(NC(=O)COc4ccc(F)cc4)cc3)nc12,69% (inactive)
6,COc1ccc(-c2noc(-c3ccc(N4CCC(C)CC4)c([N+](=O)[O-])c3)n2)cc1OC,89% (inactive)
7,O=C(c1ccccc1)C(C(=O)N1CCCCC1)n1ccccc1=O (configuration not stated),113% (inactive)
8,Cc1ccc2occ(-c3cc(-c4ccc(F)cc4)nc4c3COc3ccc(F)cc3-4)c(=O)c2c1,76% (inactive)
9,Cc1cccc(-c2noc(-c3cccnc3NCc3ccccc3Cl)n2)c1,79% (inactive)
10,O=C(NCC1COc2ccccc2O1)c1cn(Cc2ccc(F)cc2)nn1 (configuration not stated),107% (inactive)
11,CC1=C(C(=O)NCc2cccc(Br)c2)C2(CCCCC2)OC1=O,82% (inactive)
12,CC1=Nc2ccccc2N=C(C)C1,115% (inactive)
13,COc1cccc(N2CCN(C(=O)CCCn3c(=O)[nH]c4ccc(Br)cc4c3=O)CC2)c1,53% (inactive)
14,COc1ccc(C2C(=O)N(C3CCCCC3)CC(=O)N2C2CCCCC2)cc1 (configuration not stated),76% (inactive)
15,CCOC(=O)C(C)(C)Sc1nnc(COc2ccccc2)n1CC,100% (inactive)
16,Cc1nnc(SCCCN2C(=O)c3ccccc3C2=O)o1,105% (inactive)
17,COc1ccc(CCC(=O)NCCc2csc(-c3ccc(C(F)(F)F)cc3)n2)cc1,80% (inactive)
18,CCc1ccccc1NC(=O)Cn1nnc(C(=O)NCc2ccccc2Cl)c1N,-3% (active)
19,Cc1nnc(C)c2c(C)n(-c3ccc4c(c3)OCO4)c(C)c12,111% (inactive)

# From PubChem BioAssay AID463173 (ICCB-Longwood Screening Facility, Harvard Medical School, 2010)
